Experimental data reported in PubChem BioAssay (NCI).
This is part of a sample that, as a whole, favours compounds with a hit. Of some 83,000 tested, about 20% had one in any assay.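 Results are percent growth after 48 hours of single-concentration exposure. 100 means growth as in untreated cells, lower positive values show inhibition; negative values down to -100 show cell death.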 The source made the active and inactive calls. How the source made its calls: active means growth percent below 10; inactive means the rest.

What was measured:
Experiment in all cases: NCI-60 one-dose screen, 48 h (100 = growth as untreated, 0 = no growth, -100 = all killed)
Conditions in all cases: 10 µM
[1] = system: NCI-H23 lung
[2] = system: NCI-H226 lung
[3] = system: NCI-H322M lung
[4] = system: HOP-62 NSCLC
[5] = system: NCI-H460 lung
[6] = system: HOP-92 NSCLC
[7] = system: NCI-H522 lung
[8] = system: A549/ATCC NSCLC
[9] = system: 786-0 renal
[10] = system: COLO 205 colon
[11] = system: DU-145 prostate
[12] = system: K-562 leukemia
[13] = system: MALME-3M melanoma
[14] = system: MDA-MB-231 breast
[15] = system: RXF 393 renal
[16] = system: SF-268 CNS
[17] = system: SF-295 CNS
[18] = system: SF-539 CNS
[19] = system: UACC-257 melanoma
[20] = system: M14 melanoma

Measured: growth

COc1ccc2oc(=O)cc(C3c4ccc([nH]4)C(c4cc(=O)oc5ccc(OC)cc45)c4ccc([nH]4)C(c4cc(=O)oc5ccc(OC)cc45)c4ccc([nH]4)C(c4cc(=O)oc5ccc(OC)cc45)c4ccc3[nH]4)c2c1 (stereo not given)
active: [1] -12.4% | [5] 6.39% | [7] -71.9% | [9] -24% | [10] -76.7% | [11] -19.3% | [12] -20.5% | [13] 2.83% | [14] -16.5% | [15] -77.3% | [17] 9.08% | [18] -26.9% | [20] 3.08%
inactive: [2] 15.8% | [3] 27.9% | [4] 17.6% | [6] 41.8% | [8] 41.1% | [16] 20.4% | [19] 33.7%

COc1ccc(-c2nnc(COc3ccc(NC(=O)Nc4ccccc4)cc3F)o2)cc1
inactive: [1] 92.4% | [2] 95.2% | [3] 90.1% | [4] 89.2% | [5] 84.4% | [6] 52.2% | [7] 52.5% | [8] 93.3% | [9] 79.1% | [10] 110% | [11] 83.3% | [12] 71.8% | [13] 84.1% | [14] 74.8% | [15] 94.5% | [16] 78.6% | [17] 98.6% | [18] 86.4% | [19] 96.8% | [20] 89.8%

COc1ccc(N2CCN(c3nc(-c4ccccc4)c(C#N)c(=O)[nH]3)CC2)cc1
inactive: [1] 98.7% | [2] 107% | [3] 94.6% | [4] 91.8% | [5] 103% | [6] 92.4% | [7] 92.7% | [8] 104% | [9] 103% | [10] 102% | [11] 107% | [12] 87.6% | [13] 80.8% | [14] 106% | [15] 105% | [16] 108% | [17] 102% | [18] 99.6% | [19] 109% | [20] 96.8%

Cc1nn2c(/C=C3/C(=O)Nc4ccc(Cl)cc43)c(-c3ccccc3)nc2s1
active: [4] -19.8% | [6] -5.92% | [13] -2.37% | [14] 8.13% | [15] 7.51%
inactive: [1] 51.4% | [2] 33.4% | [3] 12.7% | [5] 25.7% | [7] 43.6% | [8] 24.2% | [9] 41.2% | [10] 49.7% | [11] 31.9% | [12] 56.7% | [16] 30.4% | [17] 70.1% | [18] 38.1% | [19] 62.3% | [20] 55.4%

Nc1c(CNCc2nnn(Cc3ccccc3)c2N)nnn1Cc1ccccc1
inactive: [1] 103% | [2] 100% | [3] 100% | [4] 98.9% | [5] 103% | [6] 90.3% | [7] 102% | [8] 101% | [9] 102% | [10] 114% | [11] 107% | [12] 93.6% | [13] 79.9% | [14] 108% | [15] 99.7% | [16] 103% | [17] 101% | [18] 95.6% | [19] 103% | [20] 98.5%

O=C(Nc1cccc(Cl)c1)Nc1cc2ncncc2cc1OCc1cccc(F)c1
active: [4] -4.3% | [5] 4.36% | [6] -4.78% | [7] -8.47% | [8] 2.26% | [10] -69.6% | [12] 8.22% | [17] 7.22% | [19] -34.2% | [20] -18.2%
inactive: [1] 20.6% | [2] 37.1% | [3] 15.5% | [9] 39% | [11] 18.9% | [13] 10.8% | [14] 27.2% | [15] 31.5% | [16] 26.6% | [18] 36%

CCCCn1c(=O)[nH]c(N)c(C(c2ccc(Cl)cc2)c2c(N)[nH]c(=O)n(CCCC)c2=O)c1=O
inactive: [1] 53.9% | [2] 58.7% | [3] 63.6% | [4] 59.1% | [5] 32% | [6] 54.7% | [7] 37.9% | [8] 40.2% | [9] 41% | [10] 43.9% | [11] 65.7% | [12] 28.7% | [13] 68.9% | [14] 54.4% | [15] 18.7% | [16] 38.1% | [17] 35.2% | [18] 43.9% | [19] 41% | [20] 35%

O=c1cc(CSc2nnc(-c3ccccc3)n2-c2ccc(F)cc2)c2ccc3ccccc3c2o1
inactive: [1] 83.6% | [2] 81.4% | [3] 91.8% | [4] 92.8% | [5] 100% | [6] 83.5% | [7] 74.1% | [8] 99.2% | [9] 102% | [10] 91.3% | [11] 109% | [12] 82.9% | [13] 97% | [14] 91.1% | [15] 108% | [16] 93.8% | [17] 95.9% | [18] 98.7% | [19] 103% | [20] 102%

Cc1ccc([P+](Cc2ccc([N+](=O)[O-])cc2)(c2ccc(C)cc2)c2ccc(C)cc2)cc1
inactive: [1] 41% | [2] 80.6% | [3] 69.3% | [4] 70.8% | [5] 60.5% | [8] 81% | [9] 82.4% | [11] 78.3% | [12] 11.2% | [14] 41.6% | [15] 67.2% | [16] 54.2% | [17] 45.2% | [18] 69% | [20] 19%
active: [6] -19.6% | [7] 0.971% | [10] 7.68% | [13] -15% | [19] -14.6%

O=C(N/N=C\c1cc(Cl)ccc1O)c1ccncc1
inactive: [1] 46% | [2] 31.6% | [3] 59.5% | [4] 55.7% | [5] 25.3% | [6] 47.5% | [7] 11.7% | [8] 79.8% | [9] 19.1% | [10] 23.7% | [11] 48.3% | [12] 39.1% | [13] 80% | [14] 56% | [15] 57.4% | [16] 37.5% | [17] 77.2% | [18] 63.6% | [19] 53.7% | [20] 47.6%

COc1ccc(-c2cc(/C=C3\C(=O)Nc4cc(Cl)ccc43)[nH]n2)cc1
active: [7] -14.9% | [15] 9.94% | [17] 1.51% | [18] 4.51%
inactive: [1] 54.1% | [2] 56.1% | [3] 81.9% | [4] 45.4% | [5] 22% | [6] 51.7% | [8] 44% | [9] 52.1% | [10] 19.4% | [11] 26.4% | [12] 13.3% | [13] 29.2% | [14] 54.5% | [16] 36.5% | [19] 62.2% | [20] 35%

Nc1c(C(=O)NC2CCCCC2)sc2nc3c(cc12)C(=O)CCC3
inactive: [1] 98.7% | [2] 95.4% | [3] 105% | [4] 120% | [5] 103% | [6] 82.9% | [7] 98.6% | [8] 84.5% | [9] 99.5% | [10] 116% | [11] 102% | [12] 88.4% | [13] 139% | [14] 101% | [15] 92.1% | [16] 109% | [17] 88.8% | [18] 107% | [19] 88.1% | [20] 103%

C=CCn1c(C)nc2cc(Nc3nc(Nc4ccc5nc(C)n(CC=C)c5c4)c4ccccc4n3)ccc21
active: [1] -69.2% | [2] -47.1% | [3] -92.2% | [4] -99.5% | [5] -84.2% | [6] -79% | [7] -94.8% | [8] -67.1% | [9] -70.6% | [10] -100% | [11] -96% | [12] -27.7% | [13] -68.3% | [14] -85.8% | [15] -97.4% | [16] -69.8% | [17] -86.6% | [18] -95.8% | [19] -79.8% | [20] -88%

COCc1cc2c(cc1Br)OCO2
inactive: [1] 96.7% | [2] 95.5% | [3] 96.5% | [4] 87.3% | [5] 106% | [6] 102% | [7] 88.6% | [8] 88.4% | [9] 102% | [10] 102% | [11] 112% | [12] 107% | [13] 98.6% | [14] 110% | [15] 107% | [16] 100% | [17] 99.1% | [18] 95.5% | [19] 101% | [20] 100%

Nc1ccc(C2=CC(c3ccc(Cl)cc3)N3C=CSC3=N2)cc1 (stereo not given)
active: [1] -46.6% | [2] -71.4% | [3] -57.2% | [4] -63.8% | [5] -6.81% | [6] -22.7% | [7] -65.9% | [8] -39.3% | [9] -90.9% | [10] -85.1% | [11] -44.6% | [12] 3.22% | [13] -82.8% | [14] -14.4% | [15] -93.1% | [16] -41.9% | [17] -0.33% | [18] -55.8% | [19] -78.1% | [20] -71.1%

C=C[C@]1(C)C=C2C(=O)[C@@]3(O)OC(=O)[C@@]4(CCCC(C)(C)[C@H]34)[C@@]2(O)CC1
active: [1] -60.6% | [2] -55.8% | [3] -27.4% | [4] -1.33% | [5] 0.905% | [6] -87.6% | [7] -71.7% | [8] -66.6% | [9] -98.5% | [10] -98.2% | [11] -99.4% | [12] 1.73% | [13] -69.6% | [14] -71.9% | [15] -97.4% | [16] -66.7% | [17] -17.2% | [18] -97.6% | [19] -93% | [20] -89%
